Reference: the antibiotic and cytotoxicity screens of Wong et al. (2023)
Screen size: about 39,000 compounds; about 1,500 (3.8%) were called active. Many of the other results were omitted from the sample, so actives are more common in it than they were.

System: HSkMC (human skeletal muscle cells)
Test: cytotoxicity call (relative viability < 0.9)
Details: 10 µM

Row | SMILES | cytotoxicity call
1 | COC(=O)C1(C)CCCC2(C)c3ccc(C(C)C)cc3C(=O)CC12 (stereo not drawn) | inactive
2 | C[C@H]1CN([C@@H](C)CO)C(=O)c2cc(NS(=O)(=O)c3cn(C)cn3)ccc2O[C@@H]1CN(C)Cc1ccc(C(=O)O)cc1 | inactive
3 | C[C@@H]1CN([C@H](C)CO)C(=O)c2cc(NC(=O)Nc3ccc(C(F)(F)F)cc3)ccc2O[C@H]1CN(C)Cc1ccc(Cl)c(Cl)c1 | active
4 | C[C@@H]1CN([C@@H](C)CO)C(=O)Cc2cc(NS(=O)(=O)c3ccc(Cl)cc3)ccc2O[C@H]1CN(C)Cc1ccc(Cl)c(Cl)c1 | active
5 | C=CCC[C@@H](Cc1ccc(F)cc1)C(=O)OC[C@@H](NC(=O)[C@@H](CC=C)CC(=O)N(CCO)Cc1ccccc1)c1ccccc1 | active
6 | C[C@@H]1CN([C@H](C)CO)C(=O)c2cccc(NC(=O)Nc3ccccc3)c2O[C@@H]1CN(C)S(C)(=O)=O | inactive
7 | C[C@H]1CN([C@@H](C)CO)C(=O)Cc2cc(NC(=O)Nc3ccc(C(F)(F)F)cc3)ccc2O[C@@H]1CN(C)Cc1ccc(-c2ccccc2)cc1 | active
8 | COc1ccccc1CN(C)C[C@@H]1OCc2ccccc2-c2c(n(C)c3ccccc23)C(=O)N([C@@H](C)CO)C[C@@H]1C | inactive
9 | O=C(c1ccccc1Cl)c1cccnc1-c1nnn(Cc2cc(C(F)(F)F)cc(C(F)(F)F)c2)c1-c1ccncc1 | active
10 | N#C[C@H]1NCc2cnnn2Cc2ccccc21 | inactive
11 | O=C(C[C@H]1C[C@@H]2c3cc(NC(=O)Nc4ccc(C(F)(F)F)cc4)ccc3O[C@@H]2[C@@H](CO)O1)NCc1ccc(Cl)cc1 | inactive
12 | CC(C)(C(=O)O)c1ccc(C(O)CCCN2CCC(C(O)(c3ccccc3)c3ccccc3)CC2)cc1.Cl (stereo not drawn) | inactive
13 | CC(C)CCCC(C)C1CCC2C3CCC4CC(O)CCC4(C)C3CCC12C (stereo not drawn) [5alpha-CHOLESTANOL ] | inactive
14 | C[C@@H]1CN([C@H](C)CO)C(=O)c2cc(NS(C)(=O)=O)ccc2O[C@@H](C)CCCCO[C@H]1CN(C)S(=O)(=O)c1cccs1 | inactive
15 | C[C@H]1CN([C@@H](C)CO)C(=O)c2cc(NC(=O)CCN3CCOCC3)ccc2O[C@H]1CN(C)S(=O)(=O)c1ccc(F)cc1 | inactive
16 | C[C@@H]1CN([C@H](C)CO)C(=O)Cc2cc(NC(=O)Nc3ccccc3)ccc2O[C@H]1CN(C)S(C)(=O)=O | inactive
17 | CC1(C(=O)O)CCC2(C)CCC3(C)C(=CC(=O)C4C5(C)CCC(O)C(C)(C)C5CCC43C)C2C1 (stereo not drawn) | inactive
18 | C[C@@H]1CN([C@@H](C)CO)C(=O)c2cccc(NC(=O)Nc3ccc(C(F)(F)F)cc3)c2O[C@@H]1CN(C)Cc1ccccc1 | inactive
19 | CCCC(=O)N1CC[C@]2(CC1)CN([C@H](CO)c1c2c2ccc(cc2n1C)OC)C(=O)CN1CCOCC1 | inactive
20 | C[C@@H]1CN([C@H](C)CO)C(=O)c2cc(NC(=O)Cc3ccccc3)ccc2O[C@@H](C)CCCCO[C@H]1CN(C)C(=O)Nc1cccc2ccccc12 | inactive
21 | C[C@@H]1CN([C@H](C)CO)C(=O)Cc2cc(NC(=O)c3ccncc3)ccc2O[C@@H]1CN(C)Cc1ccc(C(=O)O)cc1 | inactive
22 | C[C@@H]1CN([C@H](C)CO)C(=O)c2cc(NC(=O)Nc3ccccc3)ccc2O[C@H]1CN(C)Cc1ccc(Oc2ccccc2)cc1 | inactive
23 | COc1ccccc1C(=O)Nc1ccc2c(c1)C(=O)N(C)[C@@H]1CC[C@@H](CC(=O)NCc3ccc(Cl)c(Cl)c3)O[C@@H]1CO2 | inactive
24 | C[C@H](CO)N1C[C@H](C)[C@@H](CN(C)C(=O)C2CCCCC2)Oc2cc(-c3cncnc3)ccc2S1(=O)=O | inactive

Row | SMILES | cytotoxicity call
25 | O=C(O)CCC(=O)O | inactive
26 | C[C@@H]1CN([C@@H](C)CO)C(=O)c2cc(NC(=O)CCC(F)(F)F)ccc2O[C@@H](C)CCCCO[C@@H]1CN(C)C(=O)Nc1ccc(C(F)(F)F)cc1 | inactive
27 | CCN(CC)CCCCNc1ncc2cc(-c3c(Cl)cccc3Cl)c(NC(=O)NC(C)(C)C)nc2n1 | inactive
28 | COc1ccc(S(=O)(=O)N(C)C[C@@H]2OCCCC[C@@H](C)Oc3ccc(NC(=O)Nc4ccccc4)cc3C(=O)N([C@H](C)CO)C[C@H]2C)cc1 | inactive
29 | C[C@H](CO)N1C[C@H](C)[C@@H](CN(C)C(=O)Nc2cccc3ccccc23)Oc2ccc(NC(=O)Cc3cn(C)c4ccccc34)cc2C1=O | inactive
30 | CN1C(=O)c2cc(NC(=O)C3CCOCC3)ccc2OC[C@@H]2O[C@@H](CC(=O)NCc3ccccc3F)CC[C@H]21 | inactive
31 | COc1ccc(S(=O)(=O)Nc2ccc3c(c2)CC(=O)N([C@@H](C)CO)C[C@H](C)[C@@H](CN(C)Cc2ccc(-c4ccccc4)cc2)O3)cc1 | inactive
32 | C[C@H]1CN([C@@H](C)CO)C(=O)Cc2cc(NC(=O)Nc3ccc(C(F)(F)F)cc3)ccc2O[C@@H]1CN(C)CC1CCCCC1 | active
33 | C[C@H](CO)N1C[C@H](C)[C@H](CN(C)Cc2ccc(C(F)(F)F)cc2)OCCCC[C@H](C)Oc2ccc(NS(=O)(=O)c3ccccc3)cc2C1=O | inactive
34 | COc1ccc(S(=O)(=O)Nc2cccc3c2O[C@@H](CN(C)S(=O)(=O)c2c(C)noc2C)[C@H](C)CN([C@H](C)CO)C3=O)cc1 | inactive
35 | O=C(O[C@H]1[C@H](O)[C@@H](CO)O[C@H](c2c(O)cc(O)c(C(=O)c3ccc(O)cc3)c2O)[C@H]1OC(=O)c1cc(O)c(O)c(O)c1)c1cc(O)c(O)c(O)c1 | inactive
36 | C[C@H]1[C@H](C)CC[C@]2(C(=O)O[C@@H]3O[C@H](CO[C@@H]4O[C@H](CO)[C@@H](O[C@@H]5O[C@@H](C)[C@H](O)[C@@H](O)[C@H]5O)[C@H](O)[C@H]4O)[C@@H](O)[C@H](O)[C@H]3O)CC[C@]3(C)C(=CC[C@@H]4[C@@]5(C)C[C@@H](O)[C@H](O)[C@@](C)(CO)[C@@H]5[C@H](O)C[C@]43C)[C@H]12 | inactive
37 | C[C@H]1CN([C@@H](C)CO)C(=O)c2ccccc2-c2ccccc2CO[C@H]1CN(C)Cc1ccc(C(F)(F)F)cc1 | inactive
38 | COc1ccc(S(=O)(=O)Nc2ccc3c(c2)C(=O)N([C@@H](C)CO)C[C@H](C)[C@H](CN(C)C(=O)Nc2cccc4ccccc24)OCCCC[C@H](C)O3)cc1 | inactive
39 | C[C@@H]1CN([C@@H](C)CO)C(=O)Cc2cc(NC(=O)Cc3cn(C)c4ccccc34)ccc2O[C@H]1CN(C)C(=O)Nc1cccc2ccccc12 | inactive
40 | C[C@H]1CN([C@@H](C)CO)C(=O)c2cccc(NC(=O)Nc3ccc(C(F)(F)F)cc3)c2O[C@@H]1CN(C)Cc1ccc(-c2ccccc2)cc1 | inactive
41 | C[C@@H]1CCCCO[C@@H](CN(C)Cc2ccc(Cl)c(Cl)c2)[C@H](C)CN([C@H](C)CO)C(=O)c2cc(NS(=O)(=O)c3ccccc3)ccc2O1 | active
42 | COc1ccc2c(c1)n(CCN)c(=O)n2C(=O)[C@@H]1C[C@H](C)CC[C@H]1C(C)C | active
43 | C[C@H](CO)N1C[C@H](C)[C@H](CN(C)CC2CCCCC2)OCCCC[C@H](C)Oc2ccc(NS(=O)(=O)c3ccc(Cl)cc3)cc2C1=O | inactive
44 | C[C@H](CO)N1C[C@H](C)[C@@H](CN(C)Cc2ccc(Oc3ccccc3)cc2)Oc2ccc(NC(=O)Nc3ccccc3)cc2CC1=O | inactive
45 | C=c1[nH]/c(=C\c2ccc(F)cc2)c(=O)o1 | inactive
46 | COc1ccc(-c2cnc3c(c2)C(=O)N([C@@H](C)CO)C[C@@H](C)[C@@H](CN(C)C(=O)C2CCOCC2)O3)cc1 | inactive
47 | C[C@H]1CN([C@@H](C)CO)C(=O)CCCn2nncc2CO[C@H]1CN(C)C(=O)c1cc(-c2ccccc2)on1 | inactive
48 | CCOC(=O)Cn1cnc2ccccc2c1=O | inactive

Row | SMILES | cytotoxicity call
49 | COc1ccc(CN(C)C[C@@H]2OCCCC[C@@H](C)Oc3ccc(NC(=O)c4ccccc4)cc3C(=O)N([C@H](C)CO)C[C@@H]2C)cc1 | inactive
50 | C[C@@H]1CCCCO[C@H](CN(C)Cc2ccc(Cl)c(Cl)c2)[C@@H](C)CN([C@H](C)CO)C(=O)c2cc(NC(=O)c3ccccc3)ccc2O1 | inactive
51 | CN(C)/N=N/c1nc[nH]c1C(N)=O | inactive
52 | COc1ccc(S(=O)(=O)N(C)C[C@H]2Oc3ccc(NS(C)(=O)=O)cc3C(=O)N([C@@H](C)CO)C[C@H]2C)cc1 | inactive
53 | Cc1noc(C)c1NC(=O)N(C)C[C@H]1Oc2c(NC(=O)NC(C)C)cccc2C(=O)N([C@@H](C)CO)C[C@@H]1C | inactive
54 | C[C@@H]1CCCCO[C@@H](CN(C)C(=O)CCC(F)(F)F)[C@H](C)CN([C@@H](C)CO)C(=O)c2cc(NS(=O)(=O)c3ccccc3)ccc2O1 | inactive
55 | C[C@H](CO)N1C[C@H](C)[C@H](CN(C)Cc2ccc(C(F)(F)F)cc2)Oc2ccc(NC(=O)CCCCCC(=O)Nc3ccccc3N)cc2CC1=O | inactive
56 | O=C(CCCCCCC(=O)Nc1ccc([C@H]2O[C@@H](COc3ccccc3)C[C@H](c3ccccc3)O2)cc1)NO | inactive
57 | C[C@H](CO)N1C[C@H](C)[C@H](CN(C)Cc2ccc(Cl)c(Cl)c2)Oc2ccc(NC(=O)Nc3ccc(C(F)(F)F)cc3)cc2C1=O | active
58 | C[C@H]1CCCCO[C@@H](CN(C)C)[C@@H](C)CN([C@@H](C)CO)C(=O)c2cc(NS(=O)(=O)c3cn(C)cn3)ccc2O1 | inactive
59 | C[C@@H]1CN([C@H](C)CO)C(=O)c2cc(NC(=O)Nc3ccc(C(F)(F)F)cc3)ccc2O[C@H]1CN(C)CC1CCCCC1 | inactive
60 | C[C@@H]1CN([C@@H](C)CO)C(=O)c2cc(C#CC(C)(C)O)cnc2O[C@H]1CN(C)C(=O)CN(C)C | inactive
61 | Cc1ccc2sc(N(CCCN(C)C)C(=O)c3ccc(S(=O)(=O)N(C)C4CCCCC4)cc3)nc2c1C | active
62 | O=C(CCCCC(=O)N/N=C/c1cc(I)cc(I)c1O)NO | inactive
63 | C[C@H](CO)N1C[C@H](C)[C@@H](CN(C)Cc2ccc3c(c2)OCO3)OCCCC[C@H](C)Oc2ccc(NC(=O)Nc3ccc(C(F)(F)F)cc3)cc2C1=O | active
64 | C[C@@H]1CN([C@H](C)CO)C(=O)c2cc(NC(=O)Nc3ccccc3)ccc2O[C@@H]1CN(C)Cc1ccc(-c2ccccc2)cc1 | inactive
65 | COc1ccc(CN(C)C[C@H]2OCCCC[C@H](C)Oc3ccc(NC(=O)NC(C)C)cc3C(=O)N([C@H](C)CO)C[C@H]2C)cc1 | inactive
66 | C[C@@H]1CN([C@@H](C)CO)C(=O)Cc2cc(NC(=O)Cn3cnnn3)ccc2O[C@H]1CN(C)C(=O)Nc1ccc(F)cc1 | inactive
67 | C[C@H]1CCCCO[C@@H](CN(C)C(=O)Nc2ccc3c(c2)OCO3)[C@@H](C)CN([C@@H](C)CO)C(=O)c2cc(NC(=O)c3ccncc3)ccc2O1 | inactive
68 | C[C@@H]1CN([C@@H](C)CO)C(=O)c2cc(NS(=O)(=O)c3cccs3)ccc2O[C@@H]1CN(C)Cc1ccncc1 | inactive
69 | C[C@H](CO)N1C[C@H](C)[C@@H](CN(C)C(=O)C2CCC2)Oc2cc(C#Cc3ccncc3)ccc2S1(=O)=O | inactive
70 | CC(N)O.Cc1cc(CC(C)CC(C)(C)C)n(O)c(=O)c1 (stereo not drawn) | inactive
